assay: qHTS profiling of the MIPE4 collection as inhibitors of Plasmodium falciparum (3D7) proliferation (AID 743344);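 also: scaled between DMSO vehicle wells and 0.29 µM artemisinin as full inhibition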; details: P. falciparum 3D7 in erythrocytes, SYBR Green DNA fluorescence, 72 h; at 9.64 µM (top of the series)
Text: Plasmodium falciparum is a virulent malarial parasite that kills 1-2 million people worldwide each year. Transmitted by mosquitoes, the sporozoite form of the parasite enters the blood stream to infect hepatocytes, where they become merozoites that infect red blood cells (erythrocytes). Within erythrocytes, merozoites begin a […] cycle of growth and division, after which the parasite is released to infect new red blood cells. Gametocytes, which form within erythrocytes as well, circulate in the bloodstream and are ingested by the mosquito, thereby completing the life cycle. To profile malarial isolates for differential chemical responses and to identify inhibitors of malarial growth, an assay that measures P. falciparum growth and replication within erythrocytes was employed. This assay uses a DNA binding fluorescent dye (SYBR Green) to detect parasite DNA following cell lysis. Because mature erythrocytes lack DNA, only Plasmodium-derived DNA is detected.
The SYBR Green viability assay was adapted from a method described previously (Plouffe et al., 2008). For screening 3 ul culture medium was dispensed into 1536 well black clear bottom plates (Aurora Biotechnologies) using a Multidrop Combi (Thermo Fisher Scientific Inc.), 23 nL compounds in DMSO were added by a pin tool (Kalypsys), and 5 ul of erythrocytes infected with P. falciparum (0.3% parasitemia, 2.5% hematocrit final concentration) were added. The plates were incubated at 37 C in a humidified incubator in 5% CO2 for 72 h, and 2 ul lysis buffer (20 mM Tris HCl, 10 mM EDTA, 0.16% saponin, 1.6% triton X, 10X SYBR Green I supplied as 10,000X […] by Invitrogen) was added to each well. The plates were mixed for 25 sec with gentle shaking and incubated overnight at room temperature in the dark. The following morning, fluorescence intensity at 485(14) nm excitation and 535(25) nm emission wavelengths was measured on an EnVision (Perkin Elmer) plate reader. Plate reads were normalized relative to the control inhibitor (0.29 uM artemisinin) and vehicle (DMSO) wells present on each plate and then corrected by an algorithm using vehicle-only control plates at the beginning and end of the compound plate stack.

Clc1ccc(COC(Cn2ccnc2)c2ccc(Cl)cc2Cl)c(Cl)c1 (stereo not given) showed a parasite growth, % of DMSO control of 4.92%.

same assay, conditions: P. falciparum 3D7 in erythrocytes, SYBR Green DNA fluorescence, 72 h; at 28.5 µM

In the case of Clc1ccc(COC(Cn2ccnc2)c2ccc(Cl)cc2Cl)c(Cl)c1 (stereo not given), the parasite growth, % of DMSO control is reported as 5.47%.

same assay, conditions: P. falciparum 3D7 in erythrocytes, SYBR Green DNA fluorescence, 72 h; at 28.5 µM unless noted

Point of comparison: CC(O)=C(C#N)C(=O)Nc1ccc(C(F)(F)F)cc1, parasite growth, % of DMSO control 63.7%. Against it:
- O=C(Nc1cccc(C(F)(F)F)c1)Nc1cc(S(=O)(=O)NC2CC2)ccc1-c1ccsc1 — lower, 52.8%
- CN1CCN2c3ncccc3Cc3ccccc3C2C1 (stereo not given) — higher, 85.3%
- CN(C(Cc1ccc(OS(=O)(=O)c2cccc3cnccc23)cc1)C(=O)N1CCN(c2ccccc2)CC1)S(=O)(=O)c1cccc2cnccc12 (stereo not given) — lower, 6.17%
- Cc1ccc(C2=Nc3ccc(Cl)cc3OC2)cc1 — lower, 30.3%
- O=C(c1ccc(C(=O)N2CCC(N3CCCC3)CC2)c(Nc2ccccc2)c1)N1CCC(N2CCCC2)CC1 — higher, 80.6%
- CC1C(=O)OC2C(O)C34C5CC(C(C)(C)C)C36C(OC(=O)C6O)OC4(C(=O)O5)C12O (stereo not given) — higher, 93.4%
- CC(C)(CO)[C@@H](O)C(=O)NCCC(=O)O — higher, 92.1%
- COC(=O)Nc1ccc(-c2nc(N3CCOCC3)c3cnn(C4CCN(C(=O)OC)CC4)c3n2)cc1 — lower, 11.1%
- O=C(Nc1cccc2c(=O)cc(-c3nn[nH]n3)oc12)c1ccc(OCCCCc2ccccc2)cc1 — lower, 8.12%
- COc1cc2c(cc1Cc1cccc(Cl)c1F)c(=O)c(C(=O)O)cn2[C@H](CO)C(C)C — lower, 7.9%
- Cc1ccccc1C(C(=O)NC1CCCCC1)N(C(=O)CNc1ccc(C#N)cc1)c1cccc(F)c1 (stereo not given) — higher, 145%
- COc1cc(C=CC(=O)O)ccc1O — higher, 88.4%
- CCOC(=O)N1c2ccc(C(F)(F)F)cc2[C@@H](N(Cc2cc(C(F)(F)F)cc(C(F)(F)F)c2)C(=O)OC)C[C@H]1CC — lower, 6.27%
- NC(=O)c1noc([C@H](CCCC2CCCCC2)CC(=O)NO)n1 — lower, 33.9%
- C[C@H](c1ccc(F)cc1CCCC(=O)O)N(c1cc(F)ccc1F)S(=O)(=O)c1ccc(Cl)cc1 — lower, 48.3%
- Cc1[nH]c(C=C2C(=O)Nc3ccc(S(=O)(=O)N(C)c4cccc(Cl)c4)cc32)c(C)c1C(=O)N1CCN(C)CC1 — lower, 7.33%
- CNC(=O)[C@H](Cc1ccccc1)NC(=O)[C@H](CC(C)C)[C@H](CSc1cccs1)C(=O)NO — lower, 4.98%
- Clc1ccc(C2(c3ccc(-c4cn[nH]c4)cc3)CCNCC2)cc1 — lower, 4.5%
- CC1CCN(c2cc(N3CCN(C)CC3)ccc2NC(=O)c2cc(C#N)c[nH]2)CC1 — lower, 39.9%
- NC[C@H]1O[C@H](O[C@@H]2[C@@H](O)[C@@H](O[C@H]3O[C@H](CO)[C@@H](O)[C@H](N)[C@@H]3O)[C@H](N)C[C@@H]2N)[C@H](O)[C@@H](O)[C@H]1O — higher, 96.1%
- COc1cc2nccc(Oc3ccc(NC(=O)Nc4cc(C)on4)c(Cl)c3)c2cc1OC — lower, 7.24%
- CN(C)S(=O)(=O)c1ccc2c(c1)C(=Cc1cc3c([nH]1)CCCC3)C(=O)N2 — lower, 22.9%
- O=C(O)C1=CC(O)C(O)[C@H](O)C1 (stereo not given in full) — higher, 92.4%
- O=C1CN2Cc3c(ccc(Cl)c3Cl)N=C2N1 — higher, 82.8%
- Cc1cc2c(cc1C1(c3ccc(C(=O)O)cn3)CC1)C(C)(C)CCC2(C)C — lower, 58.3%
- N#Cc1c(N(CC(=O)O)CC(=O)O)sc(C(=O)O)c1CC(=O)O — higher, 86.7%
- Cc1c(C(=O)Nc2ccc(N3C[C@@H](C)O[C@@H](C)C3)nc2)cccc1-c1ccc(OC(F)(F)F)cc1 — lower, 54.5%
- CN1CCc2c(n(Cc3ccc(C(=O)NO)cc3)c3ccccc23)C1 — lower, 5.97%
- O=C(O)c1ccc(O)c2ncc(N3CCOCC3)cc12 — lower, 15.1%
- COc1cc2ncn(-c3cc(OCc4ccccc4S(C)(=O)=O)c(C#N)s3)c2cc1OC — higher, 76.2%
- CC(=O)Nc1cccc(-n2c(=O)n(C3CC3)c(=O)c3c(Nc4ccc(I)cc4F)n(C)c(=O)c(C)c32)c1 — lower, 5.62%
- CN[C@@H](C)[C@H]1[C@H](O)C[C@@]2(C)[C@@H]3CC[C@H]4C(C)(C)[C@@H](NC)CC[C@@]45C[C@@]35CC[C@]12C — lower, 16.9%
- CCN1CCC(n2cc(CNc3cc(Cl)c4ncc(C#N)c(Nc5ccc(F)c(Cl)c5)c4c3)nn2)CC1 — lower, 12.9%
- CN(C)CCN(C)C(=O)c1ccc(NC(=O)Nc2ccc(-c3nc(N4CCOCC4)c4ccn(CC(F)(F)F)c4n3)cc2)cc1 — lower, 5.47%
- CC1(C)C(N(O)C(=O)Nc2ccc(Cl)cc2)N(c2ccc(Cl)cc2)C(=O)N1CC(=O)NN=CC=Cc1ccc([N+](=O)[O-])o1 (stereo not given) — lower, 5.05%
- O=C(c1ccc(C=Cc2n[nH]c3ccccc23)cc1)N1CCNCC1 — lower, 22.1%

For CN[C@H]1[C@@H](O[C@@H]2[C@H](O[C@@H]3[C@@H](O)[C@@H](O)[C@@H](N=C(N)N)[C@@H](O)[C@@H]3N=C(N)N)O[C@H](C)[C@@]2(O)C=O)O[C@@H](CO)[C@@H](O)[C@H]1O, the parasite growth, % of DMSO control was 99% [at 9.64 µM].

Source: PubChem BioAssay (NCATS)
